The results in this text go back to PubChem BioAssay (NCI).

Assay [1] can be described thus: NCI Yeast Anticancer Drug Screen. Data for the rad50 strain (AID 155).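 Also: 0% = growth of vehicle-only cultures of the same strain.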 Conditions: S. cerevisiae rad50 strain growth inhibition, active compounds read high. The essentials:
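Yeast carrying a defined DNA repair defect were exposed to test compounds, and growth was compared with vehicle-treated controls to give percent inhibition.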

Assay [2] in a line: NCI Yeast Anticancer Drug Screen. Data for the mec2-1 strain (AID 157). Conditions: S. cerevisiae mec2-1 strain, active compounds read high. The essentials: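 Vehicle-treated cultures served as reference for growth inhibition of compound-exposed mec2-1 yeast.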
A short description of assay [3]: NCI Yeast Anticancer Drug Screen. Data for the sgs1 mgt1 strain (AID 161).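 Also: 0% = growth of cultures given vehicle only.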 Conditions: S. cerevisiae sgs1 mgt1 strain, active compounds read high. In a few lines:
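Test agents were incubated with a DNA-repair-mutant yeast strain. Growth was then read and compared against vehicle-treated controls.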

Assay [4] in a line: NCI Yeast Anticancer Drug Screen. Data for the cln2 rad14 strain (AID 165).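 Also: 0% = growth equal to vehicle treated cultures.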 Conditions: S. cerevisiae cln2 rad14 strain, active compounds read high. The essentials: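 Each compound was tested on cln2 rad14 yeast. Inhibition of growth was calculated against vehicle-exposed controls.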
The nature of assay [5]: NCI Yeast Anticancer Drug Screen. Data for the bub3 strain (AID 167). Particulars: S. cerevisiae bub3 mutant strain, active compounds read high. The essentials:
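Compounds were applied to a genetically altered yeast strain carrying a cell-cycle control defect. Growth inhibition was scored against vehicle-treated controls.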

Assay [6] can be described thus: NCI Yeast Anticancer Drug Screen. Data for the mlh1 rad18 strain (AID 175). Particulars: S. cerevisiae mlh1 rad18 strain growth inhibition, active compounds read high. The essentials: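 Vehicle-treated cultures served as the reference for growth inhibition in a yeast strain carrying DNA damage repair alterations exposed to each compound.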
The mark [7] stands for this setting: at 5.0 µM (retest, dose inferred, filed as 0.5).
The mark [8] stands for this setting: at 50.0 µM (retest, dose inferred, filed as 5.0).

Each structure is given as a SMILES string. Compounds without any hit were thinned out: in the full panel of roughly 79,000, 15% have a hit. Values without a mark were called inactive. Activity calls are given as the source filed them. Rule as the data show it: active = growth inhibition above about 70%; inactive = the rest.

`Cc1c2ccccc2c(C)c2c1ccc1ccccc12`: the growth inhibition was 73% (active) in assay [1] (setting [7]); 91% (active) in assay [1] (setting [8]); 96.8% (active) in assay [1] (at 50.0 µM); 93% (active) in assay [2] (setting [7]); 91% (active) in assay [2] (setting [8]); 97.5% (active) in assay [2] (at 50.0 µM). Also, the growth inhibition in assay [3] (setting [7]) was 93% (active); in assay [3] (setting [8]), 94% (active); in assay [3] (at 50.0 µM), 97.7% (active); in assay [4] (setting [7]), 60%; in assay [4] (setting [8]), 91% (active); in assay [4] (at 50.0 µM), 83.4% (active). Besides, the growth inhibition is 81% (active) in assay [5] (setting [7]); 93% (active) in assay [5] (setting [8]); 94.3% (active) in assay [5] (at 50.0 µM); 93% (active) in assay [6] (setting [7]); 91% (active) in assay [6] (setting [8]); 98.1% (active) in assay [6] (at 50.0 µM).
For the compound `Nc1ccc(S(=O)(=O)O)c2cccc(S(=O)(=O)O)c12`, the growth inhibition in assay [1] (setting [7]) was -2%; in assay [1] (setting [8]) it was -2%; in assay [1] (at 50.0 µM), 3.45%; in assay [2] (setting [7]) it was -2%; in assay [2] (setting [8]), 0%; in assay [2] (at 50.0 µM), 7.4%. Further, the growth inhibition is -2% in assay [3] (setting [7]); 0% in assay [3] (setting [8]); 31.5% in assay [3] (at 50.0 µM); -1% in assay [4] (setting [7]); -7% in assay [4] (setting [8]); 71.9% (active) in assay [4] (at 50.0 µM). The growth inhibition in assay [5] (setting [7]) was 0%; in assay [5] (setting [8]) it was 2%; in assay [5] (at 50.0 µM), 27.2%; in assay [6] (setting [7]) it was -1%; in assay [6] (setting [8]), -2%; in assay [6] (at 50.0 µM) it was -12.9%.
With `O=c1[nH]c2c([N+](=O)[O-])cc(Cl)cc2nc1/C=C(\O)c1ccccc1`, the growth inhibition is 17% in assay [1] (setting [7]); 81% (active) in assay [1] (setting [8]); 49.6% in assay [1] (at 50.0 µM); -3% in assay [2] (setting [7]); 65% in assay [2] (setting [8]); 4.65% in assay [2] (at 50.0 µM). For the same compound, the growth inhibition in assay [3] (setting [7]) is 7%; in assay [3] (setting [8]), 63%; in assay [3] (at 50.0 µM), 66.8%; in assay [4] (setting [7]), 4%; in assay [4] (setting [8]), 59%; in assay [4] (at 50.0 µM), 45.4%. Also, the growth inhibition in assay [5] (setting [7]) was 16%; in assay [5] (setting [8]), 77% (active); in assay [5] (at 50.0 µM), -2.5%; in assay [6] (setting [7]), -9%; in assay [6] (setting [8]) it was 80% (active); in assay [6] (at 50.0 µM), 83.9% (active).
As for `O=C1Nc2ccccc2/C1=N\N=c1/scc(-c2ccccc2)n1-c1ccccc1`, the growth inhibition was 13% in assay [1] (setting [7]); 72% (active) in assay [1] (setting [8]); 59.5% in assay [1] (at 50.0 µM); 5% in assay [2] (setting [7]); 74% (active) in assay [2] (setting [8]); 74.5% (active) in assay [2] (at 50.0 µM). Also, the growth inhibition in assay [3] (setting [7]) is 8%; in assay [3] (setting [8]), 61%; in assay [3] (at 50.0 µM), 62.1%; in assay [4] (setting [7]), 10%; in assay [4] (setting [8]), 90% (active); in assay [4] (at 50.0 µM), 62.6%. The growth inhibition in assay [5] (setting [7]) was 9%; in assay [5] (setting [8]) it was 87% (active); in assay [5] (at 50.0 µM), 51.7%; in assay [6] (setting [7]), 9%; in assay [6] (setting [8]) it was 78% (active); in assay [6] (at 50.0 µM), 88.5% (active).
`O=C(O)C(CS)Nc1c2ccccc2nc2ccccc12` (stereo unspecified): the growth inhibition in assay [1] (setting [7]) was 17%; in assay [1] (setting [8]) it was 88% (active); in assay [1] (at 50.0 µM) it was 88.6% (active); in assay [2] (setting [7]), 10%; in assay [2] (setting [8]) it was 64%; in assay [2] (at 50.0 µM) it was 39.5%. Further, the growth inhibition is 11% in assay [3] (setting [7]); 76% (active) in assay [3] (setting [8]); 65% in assay [3] (at 50.0 µM); 17% in assay [4] (setting [7]); 47% in assay [4] (setting [8]); 68.5% in assay [4] (at 50.0 µM). Also, the growth inhibition in assay [5] (setting [7]) was -5%; in assay [5] (setting [8]), 71% (active); in assay [5] (at 50.0 µM) it was 37.5%; in assay [6] (setting [7]) it was 16%; in assay [6] (setting [8]), 81% (active); in assay [6] (at 50.0 µM), 91.2% (active).
As for `C=CCOc1ccc2c(c1)CC=C1[C@@H]2CC[C@]2(C)C(=N\O)/C(=N/O)C[C@@H]12`, the growth inhibition in assay [1] (setting [7]) is 10%; in assay [1] (setting [8]) it was 95% (active); in assay [1] (at 50.0 µM), 98.8% (active); in assay [2] (setting [7]), -7%; in assay [2] (setting [8]), 99% (active); in assay [2] (at 50.0 µM) it was 99.1% (active). Further, the growth inhibition was -9% in assay [3] (setting [7]); 99% (active) in assay [3] (setting [8]); 99% (active) in assay [3] (at 50.0 µM); -2% in assay [4] (setting [7]); 99% (active) in assay [4] (setting [8]); 98.1% (active) in assay [4] (at 50.0 µM). Moreover, the growth inhibition was 1% in assay [5] (setting [7]); 99% (active) in assay [5] (setting [8]); 98.8% (active) in assay [5] (at 50.0 µM); 45% in assay [6] (setting [7]); 99% (active) in assay [6] (setting [8]); 99% (active) in assay [6] (at 50.0 µM).
With `COC(=O)c1cc(-c2ccccc2)[nH]c(=O)c1C#N`, the growth inhibition in assay [1] (setting [7]) was -8%; in assay [1] (setting [8]), -32%; in assay [1] (at 50.0 µM) it was 44.5%; in assay [2] (setting [7]), -18%; in assay [2] (setting [8]) it was -15%; in assay [2] (at 50.0 µM) it was 5.25%. In addition, the growth inhibition was -5% in assay [3] (setting [7]); -16% in assay [3] (setting [8]); 75.8% (active) in assay [3] (at 50.0 µM); -36% in assay [4] (setting [7]); -21% in assay [4] (setting [8]); 22.6% in assay [4] (at 50.0 µM). For the same compound, the growth inhibition in assay [5] (setting [7]) is -24%; in assay [5] (setting [8]) it was -23%; in assay [5] (at 50.0 µM), -24.7%; in assay [6] (setting [7]) it was 0%; in assay [6] (setting [8]), -21%; in assay [6] (at 50.0 µM) it was 52%.
